From PubChem BioAssay (NCATS)
Records with an inconclusive call do not appear. Values without a mark were called inactive. Active and inactive are the calls of the source. The call rests on the fitted dose curve; in most records, active means well fitted curve in the direction sought with a large enough effect; inconclusive means small, poorly fitted or top-dose-only effect, or another doubt; inactive means no such curve, though single readings can be large; an effect the other way counts as inactive or inconclusive.

Test: qHTS of pediatric cancer cell lines to identify multiple opportunities for drug repurposing: Confirmatory screen for Rh41 cells (AID 1347123);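 further: 48 h compound exposure; nearly all actives have a fitted effect of over 60% in size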;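 on activity change, negative = cytotoxic: plate controls were DMSO for no effect and bortezomib for full effect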
Settings: Rh41 rhabdomyosarcoma cells, viability/cytotoxicity qHTS; series mostly up to 45.9 µM; activity change, negative = cytotoxic: at the top concentration
Method in brief: (§1)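 Cells (500-1,000/well) in growth media were settled 5 h at 37 degrees C, then given compounds for 48 h. Viability was read as CellTiter-Glo luminescence. Primary runs used MIPE at 11 points (0.78 nM-46 µM) and NPC at 8 points (0.59 nM-46 µM); follow-ups used 11 points.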
Potency means the concentration at half of the fitted maximal effect.

Structure (SMILES)	activity change, negative = cytotoxic	Potency
CC1C(=O)OC2C(O)C34C5CC(C(C)(C)C)C36C(OC(=O)C6O)OC4(C(=O)O5)C12O (stereo not given)	-6.41%	
CN(C)CC[C@H](CSc1ccccc1)Nc1ccc(S(=O)(=O)NC(=O)c2ccc(N3CCN(Cc4ccccc4-c4ccc(Cl)cc4)CC3)cc2)cc1[N+](=O)[O-]		4650 nM (active)
Cc1ccc(C(=O)N(CCCN)[C@@H](c2nc3cc(Cl)ccc3c(=O)n2Cc2ccccc2)C(C)C)cc1		24 nM (active)
C[C@H](c1ccc(F)cc1CCCC(=O)O)N(c1cc(F)ccc1F)S(=O)(=O)c1ccc(Cl)cc1	-22.6%	
NC(N)=Nc1nc(CSCCC(N)=NS(N)(=O)=O)cs1	13.9%	
COC(=O)[C@H](c1ccccc1Cl)N1CCc2sccc2C1	-9.83%	
CO[C@H]1/C=C\O[C@@]2(C)Oc3c(C)c(O)c4c(O)c(c(C=NN5CCN(C6CCCC6)CC5)c(O)c4c3C2=O)NC(=O)C(C)=CC=C[C@H](C)[C@H](O)[C@@H](C)[C@@H](O)[C@@H](C)[C@H](OC(C)=O)[C@H]1C		20800 nM (active)
CON(C)C(=O)N1N=C(c2cc(F)ccc2F)S[C@]1(CCCN)c1ccccc1		18.5 nM (active)
CCC[C@H](N[C@@H](C)C(=O)N1[C@@H]2CCCC[C@H]2C[C@H]1C(=O)O)C(=O)OCC	9.65%	
CC1=C(CC(=O)O)c2cc(F)ccc2C1=Cc1ccc(S(C)=O)cc1 (stereo not given)	0.0855%	
CC1(COc2ccc3c(c2)ncn3-c2ccc3cccc(N4CCC(N)CC4)c3n2)COC1		8270 nM (active)
O=c1[nH]nc(OCCCc2ccc(Cl)cc2)c(NCc2cccnc2)c1Br		10400 nM (active)
C[C@@]1(C(=O)Nc2ccc(F)nc2)CCCN1c1nc(Nc2cc(C3CC3)[nH]n2)c2cccn2n1		208 nM (active)
CC1CNc2c(cccc2S(=O)(=O)N[C@@H](CCCN=C(N)N)C(=O)N2CC[C@@H](C)C[C@@H]2C(=O)O)C1 (stereo not given in full)	15.8%	
CC(C)CN(C[C@H](O)[C@H](Cc1ccccc1)NC(=O)O[C@H]1CCOC1)S(=O)(=O)c1ccc(N)cc1	-63.5%	
Cc1c(C(=O)Nc2ccc(N3C[C@@H](C)O[C@@H](C)C3)nc2)cccc1-c1ccc(OC(F)(F)F)cc1		16500 nM (active)
C=C1[C@H](n2cnc3c(=O)[nH]c(N)nc32)C[C@H](O)[C@H]1CO	13.2%	
C[C@@H]1[C@H](O)[C@@H](C)C=CC=CC=CC=CC=CC=CC=C[C@H](O[C@@H]2O[C@H](C)[C@H](O)[C@H](N)[C@@H]2O)C[C@@H]2O[C@](O)(C[C@@H](O)C[C@@H](O)[C@H](O)CC[C@@H](O)C[C@@H](O)CC(=O)O[C@H]1C)C[C@H](O)[C@@H]2C(=O)O	21.7%	
CN1CCN(c2ncc(-c3cc(Cl)cc(Cl)c3Cl)c(N)n2)CC1	-73.5%	
CCC(=O)OCC(=O)[C@@]1(OC(=O)CC)[C@@H](C)C[C@@H]2[C@H]3CCC4=CC(=O)C=C[C@]4(C)[C@@]3(F)[C@@H](O)C[C@@]21C		14700 nM (active)
C[C@@H]1C[C@H]2[C@@H]3CCC4=CC(=O)C=C[C@]4(C)[C@@]3(F)[C@@H](O)C[C@]2(C)[C@@]1(O)C(=O)CO	-14.3%	
COc1ccc(-c2ccc3ncc4c(c3c2)n(-c2ccc(N3CCNCC3)c(C(F)(F)F)c2)c(=O)n4C)cn1		58.5 nM (active)
N#CC(=C1Nc2ccccc2S1)c1ccnc(OCc2ccc(CN3CCOCC3)cc2)n1	-28.5%	

Test: qHTS of pediatric cancer cell lines to identify multiple opportunities for drug repurposing: Confirmatory screen for RD cells (AID 1347124);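 further: cells exposed to compound for 48 h before viability readout; nearly all actives have a fitted effect of over 65% in size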; on activity change, negative = cytotoxic: on the % scale 0 is the no-effect control and ±100 the full control effect
Settings: RD rhabdomyosarcoma cell viability; series mostly up to 45.9 µM; activity change, negative = cytotoxic: at the top concentration
Method in brief: as §1

Structure (SMILES)	activity change, negative = cytotoxic	Potency
CC1C(=O)OC2C(O)C34C5CC(C(C)(C)C)C36C(OC(=O)C6O)OC4(C(=O)O5)C12O (stereo not given)	-15%	
FC(F)(F)c1ccc(C=Cc2nc(COc3ccc(CCCCn4ccnn4)cc3)co2)cc1		1850 nM (active)
Cc1ccc(C(=O)N(CCCN)[C@@H](c2nc3cc(Cl)ccc3c(=O)n2Cc2ccccc2)C(C)C)cc1		2400 nM (active)
CO[C@H]1/C=C\O[C@@]2(C)Oc3c(C)c(O)c4c(O)c(c5c(nc6cc(C)ccn65)c4c3C2=O)NC(=O)C(C)=CC=C[C@H](C)[C@H](O)[C@@H](C)[C@@H](O)[C@@H](C)[C@H](OC(C)=O)[C@H]1C	-11.3%	
NC(N)=Nc1nc(CSCCC(N)=NS(N)(=O)=O)cs1	6.96%	
COC(=O)[C@H](c1ccccc1Cl)N1CCc2sccc2C1	5.37%	
CO[C@H]1/C=C\O[C@@]2(C)Oc3c(C)c(O)c4c(O)c(c(C=NN5CCN(C6CCCC6)CC5)c(O)c4c3C2=O)NC(=O)C(C)=CC=C[C@H](C)[C@H](O)[C@@H](C)[C@@H](O)[C@@H](C)[C@H](OC(C)=O)[C@H]1C	0.599%	
CON(C)C(=O)N1N=C(c2cc(F)ccc2F)S[C@]1(CCCN)c1ccccc1		46.5 nM (active)
CCC[C@H](N[C@@H](C)C(=O)N1[C@@H]2CCCC[C@H]2C[C@H]1C(=O)O)C(=O)OCC	3.65%	
CC1=C(CC(=O)O)c2cc(F)ccc2C1=Cc1ccc(S(C)=O)cc1 (stereo not given)	8.55%	
CC[C@]1(O)C[C@H]2CN(CCC3=c4ccccc4=N[C]3[C@@](C(=O)OC)(c3cc4c(cc3OC)N(C)[C@H]3[C@@](O)(C(N)=O)[C@H](O)[C@]5(CC)C=CCN6CC[C@]43[C@@H]65)C2)C1		369 nM (active)
CC1(COc2ccc3c(c2)ncn3-c2ccc3cccc(N4CCC(N)CC4)c3n2)COC1	24.3%	
CC(C)CN(C[C@H](O)[C@H](Cc1ccccc1)NC(=O)O[C@H]1CCOC1)S(=O)(=O)c1ccc(N)cc1	14.6%	
Cc1c(C(=O)Nc2ccc(N3C[C@@H](C)O[C@@H](C)C3)nc2)cccc1-c1ccc(OC(F)(F)F)cc1	-21.7%	
C=C1[C@H](n2cnc3c(=O)[nH]c(N)nc32)C[C@H](O)[C@H]1CO	10.6%	
C[C@@H]1[C@H](O)[C@@H](C)C=CC=CC=CC=CC=CC=CC=C[C@H](O[C@@H]2O[C@H](C)[C@H](O)[C@H](N)[C@@H]2O)C[C@@H]2O[C@](O)(C[C@@H](O)C[C@@H](O)[C@H](O)CC[C@@H](O)C[C@@H](O)CC(=O)O[C@H]1C)C[C@H](O)[C@@H]2C(=O)O	15.3%	
Cc1cnc(-c2cc(N3CCN(C(=O)CCS(C)(=O)=O)CC3)ncc2Cl)c(C)c1	13.3%	
CN1CCN(c2ncc(-c3cc(Cl)cc(Cl)c3Cl)c(N)n2)CC1	-18%	
CCC(=O)OCC(=O)[C@@]1(OC(=O)CC)[C@@H](C)C[C@@H]2[C@H]3CCC4=CC(=O)C=C[C@]4(C)[C@@]3(F)[C@@H](O)C[C@@]21C	8.28%	
C[C@@H]1C[C@H]2[C@@H]3CCC4=CC(=O)C=C[C@]4(C)[C@@]3(F)[C@@H](O)C[C@]2(C)[C@@]1(O)C(=O)CO	-28.6%	
COc1ccc(-c2ccc3ncc4c(c3c2)n(-c2ccc(N3CCNCC3)c(C(F)(F)F)c2)c(=O)n4C)cn1		185 nM (active)
N#CC(=C1Nc2ccccc2S1)c1ccnc(OCc2ccc(CN3CCOCC3)cc2)n1	7.9%	
